Sampled rows, rich in hits. Any-hit rate of the full collection: about 21%.
Shiga toxin inh: inhibitors of Shiga toxin in Vero cells | Vero cells, Shiga toxin protein synthesis inhibition reporter | inhibition, % at 38.7 µM | actives 9.2% (n = 290,000); in the data active = inhibition mostly above about 28%, no sharp cut-off; inactive = mostly below about 43%; also: 0% is about no effect
Sm TGR inh: blocks Schistosoma mansoni thioredoxin glutathione reductase | Q962Y6 | purified TGR, DTNB reduction, TNB absorbance 405 nm | Potency, µM (series often up to 114 µM), without a hit: at the highest dose activity change, negative = inhibition, hits mostly inhibitors | actives 3% (n = 360,000) | AID 485364; also: potency is read from the fitted curve at half-maximal effect; % is scaled to controls: 0 for no effect and ±100 for the full control effect; nearly all actives have a fitted effect of over 60% in size
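Kinetic colorimetric format: TGR-catalysed, NADPH-driven DTNB reduction monitored via TNB absorbance. Enzyme dispensed at 20 nM; compound exposure 15 min at room temperature before reaction start.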
NS1 inh: inhibitors of influenza NS1 protein function; Potency, µM (series often up to 46.1 µM), for inactives: at the highest dose activity, positive = more growth; actives 0.4% (n = 270,000); calls by dose curve; also: potency is read from the fitted curve at half-maximal effect; actives are rising curves; nearly all actives have a fitted effect of over 50% in size
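Growth recovery, yeast-based: influenza A NS1 expressed in S. cerevisiae causes slow growth, and suppressors are detected by OD600. The parent strain without NS1 is used as positive control.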
Pf growth 96h: P. falciparum growth inhibition at 96 hour, primary screen for plastid delayed-death inhibitors | P. falciparum luciferase reporter growth, 96 h | Potency, µM (doses to about 28.7 µM), without a hit: at the highest dose activity change, negative = inhibition, actives largely listed as inhibitors | actives 6.9% (n = 320,000) | AID 504834; also: potency is read from the fitted curve at half-maximal effect; % is scaled to controls: 0 for no effect and ±100 for the full control effect
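Readout is luminescence from an integrated firefly luciferase in P. falciparum. Red cells, 2% hematocrit and 0.05% parasitemia final, were cultured with compound through two parasite generations (96 hours) at 37 C, 5% CO2.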
Cycloheximide cs: counter-screen for Shiga toxin inhibitors: cycloheximide protein synthesis inhibition; actives 12% (n = 300,000); cell reporter, cycloheximide protein synthesis inhibition counterscreen; max response, %; in the data active = max response mostly above about 13%, no sharp cut-off; inactive = mostly below about 14%; also: read at 38.3 µM for the half of the compounds with a filed dose; 0% is about no effect
Pf growth 48h: P. falciparum growth inhibition at 48 hours (one generation). P. falciparum luciferase growth in erythrocytes, 48 h. Potency, µM (titrated, usually from 28.7 µM), without a hit: at the highest dose activity change, negative = inhibition, most hits filed as inhibitors. actives 5.9% (n = 310,000); also: potency is read from the fitted curve at half-maximal effect; % is scaled to controls: 0 for no effect and ±100 for the full control effect
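In quantitative HTS format, infected erythrocytes bearing luciferase-reporter parasites were treated for a single generation at 37 C. Luminescence after adding detection reagent served as the growth measure.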
* = called active by the depositor; ? = inconclusive; / = no result shown; + = active, no number; [ ] = dose if it differs, or a comment. Unless noted, calls follow the shape of the dose curve; as a rule, active = well fitted curve in the direction sought with a large enough effect; inconclusive = small, poorly fitted or top-dose-only effect, or another doubt; inactive = no such curve, though single readings can be large; an effect the other way counts as inactive or inconclusive.

SMILES	Shiga toxin inh	Sm TGR inh	NS1 inh	Pf growth 96h	Cycloheximide cs	Pf growth 48h
COc1ccc2c(c1OC)C(=O)O[C@@H]2[C@H]1c2cc3c(cc2CCN1C)OCO3	/	-11.3%	/	-13.1%	/	?
CC1CCCC(NC(=S)NC(=O)c2ccccc2Br)C1C (stereo not given)	+	?	-19.0%	?	9.1	?
CCOc1ccc(N(CC(=O)N2CCOCC2)S(=O)(=O)c2ccc(SC)cc2)cc1	-3.2	-9.2%	2.3%	36.2%	-5.5	-2.7%
CCOc1ccc2cc(-c3nnc(Nc4ccc(C)cc4)s3)c(=O)oc2c1	/	-0.3%	/	/	/	/
COCCCOc1ccnc(CS(=O)c2nc3ccccc3[nH]2)c1C (stereo not given)	47.7*	17.4%	-20.5%	57.0%	43.5*	40.0%
Cc1ccc(C)c(N2CCN(C(=O)NCc3noc4ccccc34)CC2)c1	/	7.8%	/	/	/	/
COc1ccc(OCc2nnc(SCC(=O)N3CCCCC3)o2)cc1	-7.1	10.3%	-12.2%	11.7µM*	-0.3	3.8%
O=C(COc1ccc2ccccc2c1Br)NC(=S)Nc1cccc(CO)c1	22.1*	-6.3%	-4.7%	6.9%	50.7*	38.9%
CC(NC(=O)CSCc1ccccc1Br)c1ccccc1 (stereo not given)	21.8	-5.2%	-9.8%	-0.9%	8.7	0.1%
Cc1ccc(S/C=C\C(=O)c2ccccc2)cc1	78.9*	?	-3.8%	-25.4%	44.0*	/
CCc1ccccc1N1CSC2=C(C#N)C(c3cc(OC)c(OC)cc3OC)CC(=O)N2C1 (stereo not given)	-23.6	6.31µM*	10µM*	68.3%	6.3	13.1µM*
CC1=C(C(=O)Nc2ccc(C(=O)NCCC(C)C)cc2)SCCO1	-5.5	12.8%	0.8%	?	-1.6	-11.7%
COc1ccc(NC(=O)NCCCCc2ccccc2)cc1	49.7	7.8%	-1.0%	43.8%	22.4*	?
COc1cc(OC)cc(C(=O)N[C@H](C(=O)Nc2ccccc2N2CCOCC2)C(C)C)c1	-11.3	-2.3%	-5.9%	8.28µM*	6.0	/
Cc1nn(C)cc1/C=C/C(=O)c1cccs1	58.3*	2.7%	-29.4%	69.7%	48.2*	205.9%
O=C(c1ccc2c(=O)n3c(nc2c1)CCCCC3)N1CCN(c2ccccc2)CC1	-8.7	0.1%	-5.6%	-1.9%	-0.2	-9.2%
O=C(NC(=S)Nc1ccc(Br)cn1)c1cccnc1	30.0	14.3%	-3.3%	?	28.1*	?
Cc1c(C(=O)NC2CC2)oc2ccccc12	/	7.8%	/	5.8%	/	-3.8%
NC(=O)CCC(=O)N1CCCC(C(=O)c2ccc(C(F)(F)F)cc2)C1 (stereo not given)	-4.6	-19.4%	11.4%	13.1µM*	-2.0	4.5%
CCC(=O)Nc1cccc(NC(=S)NC(=O)c2ccccc2)c1	15.8*	44.7µM*	-0.6%	341.8%	53.8*	151.4%
CSc1ccc(NC(=O)CSc2nc3[nH]c(=O)cc(O)c3s2)cc1	/	-14.7%	/	298.7%	/	-1.2%
COc1ccc(-n2nc(C(=O)N3CCN(c4cccc(C)c4C)CC3)c3c4ccccc4n(C)c3c2=O)cc1	/	1.9%	/	/	/	/
CC(C)C[C@H](NC(=O)[C@@H](O)[C@H](N)Cc1ccccc1)C(=O)O	/	/	-3.1%	0.675µM*	/	0.757µM*
COc1ccc(C(=O)Nc2ccc3c(c2)C(=O)NC3=O)cc1	-1.6	-25.3%	-12.8%	-3.3%	-1.2	-3.3%
COc1ccc(S(=O)(=O)N2CCOCC2)cc1NC(=O)Cc1c(Cl)cccc1Cl	-5.7	-4.5%	3.9%	8.28µM*	-3.9	?
SMILES	Shiga toxin inh	Sm TGR inh	NS1 inh	Pf growth 96h	Cycloheximide cs	Pf growth 48h
Oc1ccc(C2C=C(c3ccc(F)cc3)Nc3ncnn32)cc1 (stereo not given)	-5.4	44.7µM*	3.9%	?	-2.3	12.0%
CCCNC(=O)C1CCC(Cn2c(=O)c3sccc3n(CC(=O)N3CCCC3)c2=O)CC1 (stereo not given)	/	-6.3%	/	/	/	/
CC(=O)N1N=C(c2ccc(C)cc2)OC1c1ccc(C(C)C)cc1 (stereo not given)	163.9*	16.7%	3.3%	342.2%	38.3*	90.0%
O=C(Nc1ccccc1C(=O)Nc1ccccc1)c1ccco1	30.2	4.6%	2.2%	?	6.2	2.3%
CC(c1nnnn1C1CCCCC1)N(Cc1ccccc1)Cc1cccnc1 (stereo not given)	-9.3	-6.4%	-43.9%	11.4%	-2.6	10.4µM*
C[C@@H](NC(=O)[C@@H]1Cc2ccccc2CN1)C(=O)Nc1ccc2c(c1)OCCO2	67.5*	-15.3%	21.1%	142.5%	26.6*	103.3%
Cc1oc(-c2ccccc2F)nc1CS(=O)(=O)CC(=O)NCCc1ccc(Cl)cc1	/	-33.4%	/	/	/	/
Cc1ccc(S(=O)(=O)/N=C2\CN(C)C(=O)N2C)cc1	-16.9	-3.1%	19.4%	4.65µM*	-6.6	4.9%
COc1ccc(S(=O)(=O)N2CCOCC2)cc1NC(=O)CN(C)Cc1c(F)cccc1Cl	4.2	-1.4%	/	?	-0.7	7.38µM*
COc1ccccc1N(CC(O)CN1C(C)CCCC1C)S(=O)(=O)c1ccccc1 (stereo not given)	-8.3	-5.6%	-6.9%	-1.5%	-3.6	-3.8%
COC(=O)[C@H](C)NC(=O)COc1ccccc1	-17.6	-12.3%	4.3%	2.5%	-0.6	/
CCN(Cc1ccccc1)C(c1ccccn1)c1nnnn1C1CCCCC1 (stereo not given)	-20.9	-23.2%	6.5%	-32.2%	-3.0	11.7µM*
CC(C)Oc1ccc(CN=C(N)N=C(N)N)cc1Cl	-6.5	-13.8%	7.7%	?	-3.2	11.7µM*
CC(C)c1ccc(OCC(=O)NC2CCCC2)cc1	63.0*	4.1%	-39.3%	-5.8%	34.1*	?
CC(=O)Nc1ccc(OC(=O)N(C)c2ccc(C)cc2)cc1	1.6	1.2%	-22.4%	9.28µM*	-2.6	?
CCOC(=O)C(C(=O)Nc1cccc(C)c1)C1CCCCC1 (stereo not given)	-17.7	-29.8%	-3.0%	-7.1%	-1.3	/
CCOC(=O)c1c(-n2c(C)cc(C=C3C(=O)NC(=S)NC3=O)c2C)sc2c1CCCC2	-1.0	11.2µM*	-18.7%	11.7µM*	7.3	11.7µM*
COc1cc(OC)c(C(=O)NNC(=S)NC2CCCCC2)cc1OC	-13.6	5.0%	4.3%	0.0%	-4.5	2.8%
Cc1cccc(NC(=O)C(=O)NCCCc2ccccc2)c1	50.6*	1.0%	3.2%	-21.5%	49.6*	62.0%
CC(=O)N=C1C=CC(=CN(O)C(C)(C)Cc2ccccc2)C=C1	/	-0.1%	/	0.0%	/	2.0%
Cc1c(C(=O)NC2CCC(C)CC2)oc2ccccc12 (stereo not given)	61.5*	?	-6.1%	111.8%	45.9*	97.0%

Compound activity: PubChem, National Center for Advancing Translational Sciences (NCATS)
